# Non-standard residues stand in square brackets, D forms with d. Residues, ends and D or L forms follow the SMILES beside them. *: point of attachment. Nle = CCCC[C@H](N)C(=O)O; Cbz = O=C(OCc1ccccc1)*; CH2F = FC*
# Target: T1, Transcription intermediary factor 1-alpha (Homo sapiens) (UniProt O15164)
# T1 sequence (whole entry): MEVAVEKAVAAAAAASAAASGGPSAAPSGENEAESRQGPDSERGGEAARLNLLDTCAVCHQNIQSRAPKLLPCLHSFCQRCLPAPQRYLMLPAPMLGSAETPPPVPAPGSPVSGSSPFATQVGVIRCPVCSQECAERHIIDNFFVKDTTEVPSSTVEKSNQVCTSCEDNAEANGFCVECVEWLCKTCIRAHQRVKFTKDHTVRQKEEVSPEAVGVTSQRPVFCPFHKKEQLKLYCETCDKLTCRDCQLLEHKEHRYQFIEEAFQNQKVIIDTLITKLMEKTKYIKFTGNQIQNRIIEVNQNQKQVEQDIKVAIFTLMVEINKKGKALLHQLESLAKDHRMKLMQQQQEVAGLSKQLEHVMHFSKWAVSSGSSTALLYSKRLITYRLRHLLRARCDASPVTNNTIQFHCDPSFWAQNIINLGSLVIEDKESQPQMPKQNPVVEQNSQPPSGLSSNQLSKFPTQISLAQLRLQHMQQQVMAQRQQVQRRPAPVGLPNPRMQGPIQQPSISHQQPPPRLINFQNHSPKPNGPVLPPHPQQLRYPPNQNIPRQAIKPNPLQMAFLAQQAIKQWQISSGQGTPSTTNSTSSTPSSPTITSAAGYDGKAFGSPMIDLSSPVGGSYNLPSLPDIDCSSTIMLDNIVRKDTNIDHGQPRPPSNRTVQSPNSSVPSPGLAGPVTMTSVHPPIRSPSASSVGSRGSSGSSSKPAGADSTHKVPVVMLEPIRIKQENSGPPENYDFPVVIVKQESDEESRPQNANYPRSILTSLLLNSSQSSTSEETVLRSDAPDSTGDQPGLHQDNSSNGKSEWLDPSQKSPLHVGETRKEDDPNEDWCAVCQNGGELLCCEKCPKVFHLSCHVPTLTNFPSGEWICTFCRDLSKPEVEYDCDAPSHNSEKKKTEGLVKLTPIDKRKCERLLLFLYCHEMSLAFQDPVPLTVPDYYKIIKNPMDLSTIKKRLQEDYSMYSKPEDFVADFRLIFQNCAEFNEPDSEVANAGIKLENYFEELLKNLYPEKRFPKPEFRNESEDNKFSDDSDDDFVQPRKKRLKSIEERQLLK
# Conditions: Compound concentration 20.0 uM
row,Compound,ΔTm
1,Cc1noc(C)c1-c1cc(Cl)c(Nc2ccccc2C(=O)O)c(Cl)c1,-1.42 °C
2,Cc1ncccc1-c1cnc(NCc2c(F)ccc3c2CCO3)n2cnnc12,-1.52 °C
3,Fc1ccc(CNc2ncnc3ccc(F)cc23)cc1,-0.4 °C
4,CCCC[C@@H](C=O)NC(=O)[C@H](CC(C)C)NC(=O)[C@H](CC(C)C)NC(C)=O (Ac-Leu-Leu-[Nle]-aldehyde),-1.21 °C
5,Nc1ncnc2nc(-c3ccc(N4CCOCC4)nc3)cc(-c3cccc(Br)c3)c12,0.24 °C
6,COC(=O)CC[C@H](NC(=O)[C@H](Cc1c[nH]c2ccccc12)NC(=O)OCc1ccccc1)C(=O)N[C@@H](Cc1cnc[nH]1)C(=O)N[C@@H](CC(=O)OC)C(=O)CF (Cbz-WE(OMe)HD(OMe)-CH2F),-0.87 °C
7,Cc1ccc(F)c2cc(C(=O)N[C@@H]3CCC[C@H](N4CC[C@H](N(C)S(C)(=O)=O)C4)C3)[nH]c12,-1.39 °C
8,NC(=O)c1cnc(N[C@@H]2CCCC[C@@H]2N)nc1Nc1cccc(-n2nccn2)c1,0.1 °C
9,CN(CCCCCCNc1ccnc2cc(Cl)ccc12)CCCCCCNc1ccnc2cc(Cl)ccc12,0.54 °C
10,CCCOc1ccc(NC(=O)CN2CCN(C)CC2)cc1-c1nc(CC)c(CC)c(=O)[nH]1,-1 °C
11,COc1cc(C(C)C)c2c(c1)S(=O)(=O)N(COc1cc(=O)n3cccc(OCCN4CCCCC4)c3n1)C2=O,-1.28 °C
12,O=C(CCl)Nc1ccc(S(=O)(=O)c2ccc(NC(=O)CCl)cc2)cc1,0.36 °C
13,CCn1c(=O)c(C)cn(Cc2nnc(-c3ccc(F)c(O)c3F)s2)c1=O,-0.63 °C
14,Cc1ncsc1-c1ccc([C@H](C)NC(=O)[C@@H]2C[C@@H](O)CN2C(=O)[C@@H](NC(=O)COCCCOCCNC(=O)C[C@@H]2N=C(c3ccc(Cl)cc3)c3c(sc(C)c3C)-n3c(C)nnc32)C(C)(C)C)cc1,-3.36 °C
15,COc1cc2c(cc1OC)[C@H]1C[C@@H](OC(=O)[C@@H](N)C(C)C)[C@H](CC(C)C)CN1CC2,0.19 °C
16,CC(=O)OCCN1C(=O)c2c(C)nc3ccc(S(=O)(=O)N4CCOCC4)cc3c2C1=O,-1.22 °C
17,COc1cc(-c2cn(C)c(=O)c3cnccc23)cc(OC)c1CN(C)C,0.87 °C
18,COc1cc(Nc2ncc(F)c(Nc3ccc4c(n3)N(COP(=O)(O)O)C(=O)C(C)(C)O4)n2)cc(OC)c1OC,-1.96 °C

row,Compound,ΔTm
1,O=C(NO)C(c1ccc(-c2ncc(C(F)(F)F)cn2)cc1)c1ccccc1F (stereo unspecified),-0.84 °C
2,Cc1ccsc1C(=CCCN1CCC[C@@H](C(=O)O)C1)c1sccc1C,0.76 °C
3,NC(=O)c1cccc(NC(=O)CCC(=O)NCCc2cn(CCNS(=O)(=O)c3cccc(C(=O)O)c3)nn2)c1,-0.11 °C
4,CC(C)c1ccc(C(=O)N=C(N)N)cc1S(C)(=O)=O,-0.41 °C
5,CCc1oc2ccccc2c1C(=O)c1cc(Br)c(O)c(Br)c1,0 °C
6,Cc1sc(C(=O)c2cncnc2N[C@@H]2C[C@H](COS(N)(=O)=O)[C@@H](O)C2)cc1[C@@H]1NCCc2ccc(Cl)cc21,0.42 °C
7,Nc1c[nH]c(=O)c2cc(-c3ccccc3)sc12,-1.2 °C
8,O=C(O)CCNc1cc(N2CCc3ccccc3CC2)nc(-c2cccnc2)n1,-0.51 °C
9,CC1(C)CC[C@]2(C(=O)O)CC[C@]3(C)C(=CC[C@@H]4[C@@]5(C)C=C(O)C(=O)C(C)(C)[C@@H]5CC[C@]43C)[C@@H]2C1,0.88 °C
10,Cn1ncc2c(-c3c(-c4ccc(F)cn4)nn4c3COC(C)(C)C4)ccnc21,-1.33 °C
11,Cc1[nH]c2c(N3CCCCC3)c(-c3ccccc3)nn2c(=O)c1-c1ccc(O)cc1,-0.15 °C
12,O=C1c2ccccc2C(=O)c2oc(-c3cccnc3)nc21,-0.87 °C
13,Cn1c(NCCN(CCO)CCCc2ccc([N+](=O)[O-])cc2)cc(=O)n(C)c1=O,0.26 °C
14,CC(C)[C@H](NC(=O)OCc1ccccc1)C(=O)NC(CC(=O)O)C(=O)CF (stereo partly specified),-1.64 °C
15,CN(C)CCCNC(=O)c1ccc(-c2cc(O)c3ncccc3c2)cc1,1.21 °C
16,O=C(c1cc(Cc2n[nH]c(=O)c3ccccc23)ccc1F)N1CC(CNC2CC2)C1,0.44 °C
17,C[C@@H]1O[C@@H](CC(=O)O)CC2=C1C(=O)c1c(O)cccc1C2=O,-2.3 °C
18,Cc1ncsc1-c1ccc([C@H](C)NC(=O)[C@@H]2C[C@@H](O)CN2C(=O)[C@@H](NC(=O)CNC(=O)c2ccc(F)c(-c3ccc(N4C[C@@H](C)N(C)[C@@H](C)C4)c(NC(=O)c4c[nH]c(=O)cc4C(F)(F)F)c3)c2)C(C)(C)C)cc1,1.29 °C

# Reference: ChEMBL document CHEMBL5724796, “Tm Shift (DSF) assay results for EUbOPEN Chemogenomics Library” (2024)
